Measurements taken from the supplement of paper PMC6124720.

System: Pseudogymnoascus destructans 20631-21
Assay: growth activity index (DuctApe, 0 = no growth, 9 = maximal growth) (index 0-9); higher = more fungal growth (less inhibition), active = 0 or less; extreme values may be limits of the assay
Conditions: temperature: 13 °C, YPD
[1] = concentration level (1-4, increasing; Biolog proprietary): 1
[2] = concentration level (1-4, increasing; Biolog proprietary): 2
[3] = concentration level (1-4, increasing; Biolog proprietary): 3
[4] = concentration level (1-4, increasing; Biolog proprietary): 4

Measured: growth activity index
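Also: biolog Phenotype Microarray plates PM21–25, OD595 followed daily over 11 days, growth curves converted to index, mean of two independent experiments.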

CNC1CC(N)C(O)C(OC2OC(CO)C(O)C3OC4(OC(C(N)CO)C(O)C(O)C4O)OC23)C1O (stereo unspecified) [Hygromycin B] (Biolog plate: PM25)
inactive: [1] 2.67 | [2] 2 | [3] 1
active: [4] 0

N.N.[Cl][Pt][Cl] [Cisplatin] (Biolog plate: PM24)
inactive: [1] 5 | [2] 4.67 | [3] 4 | [4] 4

Nc1ncn[nH]1 [3-Amino-1,2,4-triazole] (Biolog plate: PM22)
active: [1] 0 | [2] 0 | [3] 0 | [4] 0

N#CO [Sodium Cyanate] (Biolog plate: PM23)
inactive: [1] 5 | [2] 4.67 | [3] 4.33 | [4] 4.67

O=[Se](=O)([O-])[O-].[Na+].[Na+] [Sodium Selenate] (Biolog plate: PM23)
inactive: [1] 5 | [2] 4 | [3] 2.67 | [4] 3

[Cl][Cr]([Cl])[Cl] [Chromium (III) chloride] (Biolog plate: PM23)
inactive: [1] 5.33 | [2] 4 | [3] 2 | [4] 3.33

C[n+]1ccc(-c2cc[n+](C)cc2)cc1 [Methyl viologen] (Biolog plate: PM24)
active: [2] 0
inactive: [1] 1 | [3] 0.333 | [4] 0.667

[O-][I+3]([O-])([O-])O [Sodium metaperiodate] (Biolog plate: PM23)
inactive: [1] 2 | [2] 2 | [3] 4.33 | [4] 5

Nc1ccncc1 [4-Aminopyridine] (Biolog plate: PM25)
inactive: [1] 4.67 | [2] 4 | [3] 4.33 | [4] 1.33

[Cl][Ni][Cl] [Nickel chloride] (Biolog plate: PM21)
inactive: [1] 5 | [2] 4.25 | [3] 4.5 | [4] 5

CN(CC[C@H](N)CC(=O)N[C@H]1C=C[C@H](n2ccc(N)nc2=O)O[C@@H]1C(=O)O)C(=N)N [Blasticidin S] (Biolog plate: PM24)
inactive: [1] 4.67 | [2] 4.33 | [3] 4 | [4] 4

CC1C=CC=CCCC=CC=CC=CC=CC(OC2OC(C)C(O)C(N)C2O)CC2OC(O)(CC(O)C(O)CCC(O)CC(O)CC(O)CC(=O)OC(C)C(C)C1O)CC(O)C2C(=O)O (stereo unspecified) [Nystatin] (Biolog plate: PM21)
active: [2] 0 | [3] 0 | [4] 0
inactive: [1] 1.75

[N-]=[N+]=CC(=O)OC[C@H](N)C(=O)O [Azaserine] (Biolog plate: PM22)
inactive: [1] 5 | [2] 4.33 | [3] 4.67 | [4] 4.67

C[C@@H]1C[C@@H]([C@H](O)CC2CC(=O)NC(=O)C2)C(=O)[C@@H](C)C1 [Cycloheximide] (Biolog plate: PM22)
inactive: [1] 5 | [2] 4 | [3] 4.33 | [4] 4.33

O=[As][O-].[Na+] [Sodium Arsenite] (Biolog plate: PM23)
inactive: [1] 4 | [2] 4.67 | [3] 4.33 | [4] 5

CCCCCCCCCCCCCCCC[n+]1ccccc1 [Cetylpyridinium chloride] (Biolog plate: PM21)
inactive: [1] 5.25
active: [2] 0 | [3] 0 | [4] 0

[Na+].[Na+].[O]=[Cr](=[O])([O-])[O][Cr](=[O])(=[O])[O-] [Sodium Dichromate] (Biolog plate: PM21)
inactive: [1] 4.25 | [2] 5 | [3] 5 | [4] 4.25

[Cl][Cd][Cl] [Cadmium Chloride] (Biolog plate: PM23)
active: [4] 0
inactive: [1] 4.33 | [2] 2 | [3] 0.667

O=[Se]([O-])[O-].[Na+].[Na+] [Sodium Selenite] (Biolog plate: PM21)
inactive: [1] 6 | [2] 5.25 | [3] 6 | [4] 4.75

O=[As]([O-])([O-])[O-].[Na+].[Na+].[Na+] [Sodium Arsenate] (Biolog plate: PM22)
inactive: [1] 4.67 | [2] 4.33 | [3] 4 | [4] 2

CCCC1COC(Cn2cncn2)(c2ccc(Cl)cc2Cl)O1 (stereo unspecified) [Propiconazole] (Biolog plate: PM24)
inactive: [1] 4.67 | [2] 2 | [3] 1 | [4] 0.333

[K+].[K+].[O]=[Cr](=[O])([O-])[O-] [Potassium Chromate] (Biolog plate: PM24)
inactive: [1] 3.33 | [2] 4 | [3] 4 | [4] 4.33

[N-]=[N+]=[N-] [Sodium Azide] (Biolog plate: PM23)
active: [3] 0
inactive: [1] 2.67 | [2] 1 | [4] 0.333

CCCCC(C#N)(Cn1cncn1)c1ccc(Cl)cc1 (stereo unspecified) [Myclobutanil] (Biolog plate: PM22)
active: [3] 0 | [4] 0
inactive: [1] 5.33 | [2] 0.667
